# In PubChem BioAssay (NCATS):
# Values joined by “and” are separate entries in the source; they are usually repeats but may differ in a detail not shown here. Identical values can stand only once. Records with an inconclusive call do not appear. Where a call stands in place of a potency, no number is given. Unmarked numbers belong to inactive results. Active and inactive are the calls of the source. Calls follow the shape of the dose curve; as a rule, active = well fitted curve in the direction sought with a large enough effect; inconclusive = small, poorly fitted or top-dose-only effect, or another doubt; inactive = no such curve, though single readings can be large; an effect the other way counts as inactive or inconclusive.
# Assays:
# [1] = biological target: Calcium and integrin-binding protein 1 (Homo sapiens) (UniProt Q99828); assay: Primary qHTS for Identification of Calcium Integrin Binding Protein 1 (CIB1) Competitor (AID 1508620);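 also: GST tagged CIB1 binding a fluorescein labelled alphaIIb integrin peptide tracer; top concentration of the series differs between compounds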
# Sequence of Calcium and integrin-binding protein 1 (Homo sapiens) (Q99828 whole entry, looked up): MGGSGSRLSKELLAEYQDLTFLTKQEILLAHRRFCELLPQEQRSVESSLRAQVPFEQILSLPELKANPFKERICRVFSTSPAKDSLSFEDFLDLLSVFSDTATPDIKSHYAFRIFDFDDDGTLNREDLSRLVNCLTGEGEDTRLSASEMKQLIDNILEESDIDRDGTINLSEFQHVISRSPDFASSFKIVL
# Procedure, shortened: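 CIB1-GST (1 uM final) and compound incubated 15 min at room temperature before adding FITC-alphaIIb peptide tracer (100 nM final). Competition for binding read by fluorescence polarization (ex 480, em 540) after another 15 min at room temperature.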
# [2] = Primary qHTS for inhibitors of nuclear receptor binding SET domain protein 2 (NSD2) in an isogenic RCH-ACV NSD2 p.E1099K mutant (9B) (AID 1645876); also: nearly all actives have a fitted effect of over 70% in size; also: potency is read from the fitted curve at half-maximal effect
# [3] = Primary qHTS for inhibitors of nuclear receptor binding SET domain protein 2 (NSD2) in an RCH-ACV wild type WT cells (2C) (AID 1645877); also: nearly all actives have a fitted effect of over 70% in size; also: potency is read from the fitted curve at half-maximal effect
smiles,measurement,setting,value
C=C[C@H]1C(O[C@@H]2O[C@H](CO)[C@@H](O)[C@H](O)[C@H]2O)OC=C2C(=O)N3CCc4c([nH]c5ccccc45)[C@H]3C[C@H]21 (stereo not given in full),Potency,[1],inactive
same,Potency,[2],inactive
same,Potency,[3],inactive
CC(C)(O)/C=C/CC(C)(O)C1C(O)CC2(C)C3CCC4C(C)(C)C(=O)CCC4(C)C3CCC12C (stereo not given),Potency,[1],inactive
same,Potency,[2],inactive
same,Potency,[3],inactive
CC1(C=O)CC[C@]2(C(=O)O[C@@H]3O[C@H](CO)[C@@H](O)[C@H](O)[C@H]3O)CC[C@]3(C)C(=CCC4[C@@]5(C)C[C@H](O)[C@H](O[C@@H]6OC[C@@H](O)[C@H](O)[C@H]6O)[C@@](C)(CO)C5CC[C@]43C)C2C1 (stereo not given in full),Potency,[1],inactive
same,outcome,[2],inactive [at 9.23 µM]
same,"activity change, negative = cell killing",[3],-3.33% [at 9.23 µM]
COc1cc(O)cc(C)c1C(=O)O[C@@H]1[C@H](O)[C@@H](CO)O[C@H]1n1ccc(=O)[nH]c1=O,Potency,[1],inactive
same,Potency,[2],inactive
same,Potency,[3],inactive
O=C1NC(=O)C(c2cn3c4c(cccc24)CCC3)C1c1c[nH]c2ccccc12 (stereo not given),Potency,[1],inactive
same,Potency,[2],1.03 µM (active)
same,Potency,[3],916 nM (active)
CC1(C)CCC2(C(=O)OC3OC(CO)C(O)C(O)C3O)CCC3(C)C(=CCC4C5(C)CCC(O)C(C)(C(=O)O)C5CCC43C)C2C1O (stereo not given),Potency,[1],inactive
same,Potency,[2],inactive
same,Potency,[3],inactive
C/C=C/C1=CC2=C(CO1)C(=O)C(C)(O)C(OC(=O)c1c(C)cc(OC)cc1O)C2 (stereo not given),Potency,[1],inactive
same,Potency,[2],16 µM (active)
same,Potency,[3],4500 nM (active)
Cc1cc(C)cc(C(=O)NOCCCCCC(=O)NO)c1,Potency,[1],inactive
same,Potency,[2],0.515 µM (active)
same,Potency,[3],409 nM (active)
C/C1=C\CC[C@]2(C)O[C@@H]2[C@H](O)[C@H](C(C)C)[C@H](OC(=O)/C=C/c2ccccc2)C1,Potency,[1],inactive
same,Potency,[2],inactive
same,Potency,[3],inactive
CC(C)CC1NC(=O)C(C)NC(=O)C(CC(C)C)OC(=O)CCCNC1=O (stereo not given),Potency,[1],inactive
same,Potency,[2],inactive
same,Potency,[3],inactive
CCCC(=O)NCCc1csc(-c2ccc(Cl)cc2)n1,Potency,[1],inactive
same,Potency,[2],12.9 µM (active)
same,Potency,[3],18300 nM (active)
COC(=O)C12CCC(C)C(C)C1C1=CCC3C4(C)CCC(OC(C)=O)C(C)(C)C4CCC3(C)C1(C)CC2 (stereo not given),Potency,[1],inactive
same,Potency,[2],inactive
same,Potency,[3],inactive
COc1cc(O)c2c(c1)C1=CC(O)C(O)CC1(C)OC2=O (stereo not given),Potency,[1],inactive
same,Potency,[2],inactive
same,Potency,[3],inactive
OC[C@H]1O[C@@H](O[C@H]2[C@H](OCCc3ccccc3)O[C@H](CO)[C@@H](O)[C@@H]2O)[C@H](O)[C@@H](O)[C@@H]1O,Potency,[1],inactive
same,Potency,[2],inactive
same,Potency,[3],inactive
NC(=O)[C@H](O[C@@H]1O[C@H](CO)[C@@H](O)[C@H](O)[C@H]1O)c1ccccc1,Potency,[1],inactive
same,Potency,[2],inactive
same,Potency,[3],inactive
C/C=C1\[C@H](O[C@@H]2O[C@H](CO)[C@@H](O)[C@H](O)[C@H]2O)OC=C(C(=O)OC)[C@H]1CC(=O)O,Potency,[1],inactive
same,Potency,[2],inactive
same,Potency,[3],inactive
C/C(=C\C=C\C(C)C1CCC2(C)C3CCC4C(C)(C)C(=O)CCC45CC35CCC12C)C(=O)O (stereo not given),Potency,[1],inactive
same,Potency,[2],inactive
same,Potency,[3],inactive
CC1(C)CC2C(C1)C(C)(O)C13CC1(COC3=O)C2O (stereo not given),Potency,[1],inactive
same,Potency,[2],inactive
same,Potency,[3],inactive
COc1cc(C(=O)O)ccc1OC1OC(CO)C(O)C(O)C1O (stereo not given),Potency,[1],inactive
same,Potency,[2],inactive
same,Potency,[3],inactive
COC(=O)C1=CO[C@@H](O[C@@H]2O[C@H](CO)[C@@H](O)[C@H](O)[C@H]2O)[C@@H]2C(CO)=CC[C@]12O,Potency,[1],inactive
same,Potency,[2],inactive
same,Potency,[3],inactive
CC1(C)CC[C@]2(C(=O)O[C@@H]3O[C@H](CO[C@@H]4O[C@H](CO)[C@@H](O)[C@H](O)[C@H]4O[C@@H]4O[C@H](CO)[C@@H](O)[C@H](O)[C@H]4O)[C@@H](O)[C@H](O[C@@H]4O[C@H](CO)[C@@H](O)[C@H](O)[C@H]4O)[C@H]3O)CC[C@]3(C)C(=CCC4[C@@]5(C)CC[C@@H](O)[C@@](C)(C(=O)O[C@@H]6O[C@H](CO)[C@@H](O)[C@H](O)[C@H]6O)C5CC[C@]43C)[C@@H]2C1 (stereo not given in full),"activity change, negative = inhibition",[1],-1.15% [at 12.4 µM]
same,outcome,[2],inactive [at 9.23 µM]
same,outcome,[3],inactive [at 9.23 µM]
CC1OC(OC2C(O)C(OC3CCC4(C)C(CCC5(C)C4CC=C4C6CC(C)(COC7OC(CO)C(O)C(O)C7O)CC(O)C6(C)CCC45C)C3(C)C)OC(C(=O)O)C2O)C(O)C(O)C1OC1OCC(O)C(O)C1O (stereo not given),Potency,[1],inactive
same,"activity change, negative = viability loss",[2],-10.7% [at 9.23 µM]
same,"activity change, negative = cell killing",[3],-2.6% [at 9.23 µM]
CC1(C)CC[C@]2(C(=O)O[C@@H]3O[C@H](CO)[C@@H](O)[C@H](O)[C@H]3O)CC[C@]3(C)C(=CCC4[C@@]5(C)C[C@@H](O)[C@H](O)C(C)(C)C5[C@H](O)C[C@]43C)[C@@H]2[C@@H]1O (stereo not given in full),Potency,[1],inactive
same,Potency,[2],inactive
same,Potency,[3],inactive
CC1=CCC(C(C)(C)O[C@@H]2O[C@H](CO[C@@H]3O[C@@H](C)[C@H](O)[C@@H](O)[C@H]3O)[C@@H](O)[C@H](O)[C@H]2O)CC1 (stereo not given in full),Potency,[1],inactive
same,Potency,[2],inactive
same,Potency,[3],inactive
C[C@H]1CC(=O)Nc2cccc(-c3cnn(C(C)(C)C)c3)c2N1,Potency,[1],inactive
same,Potency,[2],inactive
same,Potency,[3],inactive
CC1(O)CC(O)C2(O)C=COC(O[C@@H]3O[C@H](CO)[C@@H](O)[C@H](O)[C@H]3O)C12 (stereo not given in full),Potency,[1],inactive
same,Potency,[2],inactive
same,Potency,[3],inactive
C[C@@H]1CC[C@@]2(OC1)O[C@H]1C[C@H]3[C@@H]4CC=C5C[C@@H](O)CC[C@]5(C)[C@H]4CC[C@]3(C)[C@H]1[C@@H]2C,Potency,[1],inactive
same,Potency,[2],inactive
same,Potency,[3],inactive
CC[C@]12C=CCN3CC[C@@]4(c5cc([C@@]6(C(=O)OC)C[C@H]7C[C@@H](C(C)(F)F)CN(Cc8c6[nH]c6ccccc86)C7)c(OC)cc5N(C)[C@H]4[C@@](O)(C(=O)OC)[C@@H]1OC(C)=O)[C@@H]32,Potency,[1],inactive
same,Potency,[2],0.139 µM (active)
same,Potency,[3],87.9 nM (active)
COc1ccc(/C=C/C(=O)O[C@@H]2[C@@H](O)[C@@H](O)[C@H](O[C@@H]3C=C(CO)[C@H]4[C@H](O[C@@H]5O[C@H](CO)[C@@H](O)[C@H](O)[C@H]5O)OC=C[C@H]43)O[C@H]2C)cc1O,Potency,[1],inactive
same,Potency,[2],inactive
same,Potency,[3],inactive
C=C1C(O)C(O)C2(CC3C(C)=CCC4C(C)(CO)CCCC34C)OC2C1O (stereo not given),Potency,[1],inactive
same,Potency,[2],inactive
same,Potency,[3],inactive
O=C(O[C@H]1[C@@H]2C=CO[C@@H](O[C@@H]3O[C@H](CO)[C@@H](O)[C@H](O)[C@H]3O)[C@@H]2[C@@]2(CO)O[C@@H]12)c1ccccc1,Potency,[1],inactive
same,Potency,[2],inactive
same,Potency,[3],inactive
CC(O)CO[C@@H]1O[C@H](CO)[C@@H](O)[C@H](O)[C@H]1O (stereo not given in full),Potency,[1],inactive
same,Potency,[2],inactive
same,Potency,[3],inactive
CC(C)=CCC/C(C)=C/CCC1(C)Oc2c(c(O)cc3c2CN(C(CCC(=O)O)C(=O)O)C3=O)CC1O (stereo not given),Potency,[1],inactive
same,Potency,[2],inactive
same,Potency,[3],inactive
O=S(=O)(c1ccc(S(=O)(=O)n2cnc3ccccc32)cc1)N1CCCCCC1,Potency,[1],inactive
same,Potency,[2],inactive
same,Potency,[3],inactive
COc1cc(OC)c(/C=C/S(=O)(=O)Cc2ccc(OC)c(NCC(=O)O)c2)c(OC)c1,Potency,[1],inactive
same,Potency,[2],57.8 nM (active) and 59 nM (active)
same,Potency,[3],51.5 nM (active) and 46.8 nM (active)
C=C1[C@H](OC(C)=O)[C@H]2[C@@H](OC(C)=O)[C@](C)(OC(C)=O)C[C@]2(OC(C)=O)C(=O)[C@H](C)/C=C/C(C)(C)C(=O)[C@H](OC(=O)C(C)CC)[C@H]1OC(C)=O (stereo not given in full),Potency,[1],inactive
same,Potency,[2],inactive
same,Potency,[3],inactive
CC1OC(O[C@H]2CC[C@@]3(C)C(CC[C@]4(C)C3CC=C3C5CC(C)(C)CC[C@]5(C(=O)OC5OC(CO)C(OC6OC(COC7OCC(O)C(O)C7O)C(O)C(O)C6O)C(O)C5O)CC[C@]34C)C2(C)C)C(O)C(O)C1OC1OCC(OC2OCC(O)C(O)C2O)C(O)C1O (stereo not given in full),"activity change, negative = inhibition",[1],-11.1% [at 12.4 µM]
same,outcome,[2],inactive [at 9.23 µM]
same,"activity change, negative = cell killing",[3],2.24% [at 9.23 µM]
CC1C(=O)CC2C3CCC(C(=O)O)C12CC3(C)CO (stereo not given),Potency,[1],inactive
same,Potency,[2],inactive
same,Potency,[3],inactive
CC1OC2OC(=O)C3(C)CC4=C(CO)C5=C(CC(=O)C4(C)C(C1=O)C23)C(C)(C)OC(=O)C5 (stereo not given),Potency,[1],inactive
same,Potency,[2],inactive
same,Potency,[3],inactive
CC(=O)N[C@H]1[C@H](O[C@H]2CC[C@@]3(C)C(CC[C@]4(C)C3CC=C3C5CC(C)(C)CC[C@]5(C(=O)O)[C@H](O)C[C@]34C)C2(C)C)O[C@H](CO[C@@H]2OC[C@H](O)[C@H](O)[C@H]2O[C@@H]2OC[C@@H](O)[C@H](O)[C@H]2O)[C@@H](O)[C@@H]1O (stereo not given in full),Potency,[1],inactive
same,"activity change, negative = viability loss",[2],-10% [at 9.23 µM]
same,"activity change, negative = cell killing",[3],3.06% [at 9.23 µM]
Nc1ccc(/C=C/C(=O)NCc2cc3cc(-c4ccc(C(=O)N5CCC(F)(F)CC5)cc4)cc(-c4ccc(F)cc4)c3o2)cn1,Potency,[1],inactive
same,Potency,[2],235 nM (active) and 231 nM (active)
same,Potency,[3],332 nM (active) and 206 nM (active)
CC1(C)C2CC=C(COC3OC(COC4OCC(O)(CO)C4O)C(O)C(O)C3O)C1C2 (stereo not given),Potency,[1],inactive
same,Potency,[2],inactive
same,Potency,[3],inactive
C=C1C(O)C[C@@H]2C(C(=O)O)=CO[C@@H](O[C@@H]3O[C@H](CO)[C@@H](O)[C@H](O)[C@H]3OC(=O)c3ccc(O)cc3)[C@H]12 (stereo not given in full),Potency,[1],inactive
same,Potency,[2],inactive
same,Potency,[3],inactive
COc1ccc(C2=N[C@@H](c3ccc(Cl)cc3)[C@@H](c3ccc(Cl)cc3)N2C(=O)N2CCNC(=O)C2)c(OC(C)C)c1,Potency,[1],inactive
same,Potency,[2],3.65 µM (active)
same,Potency,[3],1630 nM (active)
CC(C)=CCC[C@](C)(O[C@@H]1O[C@H](CO)[C@@H](O)[C@H](O)[C@H]1O)[C@H]1CC[C@]2(C)[C@@H]1[C@H](O)CC1[C@@]3(C)CC[C@H](O)C(C)(C)C3[C@@H](O[C@@H]3O[C@H](CO)[C@@H](O)[C@H](O)[C@H]3O)C[C@]12C (stereo not given in full),Potency,[1],inactive
same,Potency,[2],inactive
same,Potency,[3],inactive
